Measurements: PubChem BioAssay (EPA / NIEHS)
Calls of active or inactive are those of the source. The calls were made as follows: active = hit-call score of the fitted dose curve at least 0.9, where 1 is the maximum; inactive = score below 0.9.

Legend:
[1] = BSK_3C_SRB: Viability Assessment in the BioMAP Diversity Plus: 3C Assay (AID 2283023); settings: primary human endothelial cells (HUVEC);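 also: fitted both ways against DMSO so a hit may be signal rise or drop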
How it was run: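 Absorbance at 560 nm of sulforhodamine B-stained (0.1%) total protein served as a cytotoxicity readout in human umbilical vein endothelial cells, 24 h after chemical treatment. Signal was fitted bidirectionally relative to DMSO.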

[2] = read-out: Matrix Metallopeptidase 1 (MMP1), MMP1 (gene 4312); test: BSK_BE3C_MMP1: BioMAP Diversity Plus: BE3C Assay for Matrix Metallopeptidase 1 (MMP1) Biomarker Activity (AID 2283024); settings: primary human bronchial epithelial cells; actives raise or lower the signal
How it was run: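 Human bronchial epithelial cells (BE3C system) exposed to compound for 24 h; MMP1 then quantified by ELISA. Activity was fitted in both directions relative to DMSO.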

[3] = BSK_3C_Vis: BioMAP Diversity Plus: 3C Assay for Morphology Visualization (AID 2283025); settings: primary human endothelial cells (HUVEC);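 also: fitted both ways so gain or loss versus DMSO counts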;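 as to AC50: light microscopy image of cell morphology used as background control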
How it was run: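 Chemicals were added to primary human umbilical vein endothelium, cells were incubated 24 h, and morphology was then visualized by light microscopy. Gain or loss of signal was fitted bidirectionally relative to DMSO.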

[4] = read-out: Pselectin, SELP (gene 6403); test: BSK_4H_Pselectin: BioMAP Diversity Plus: 4H Assay for Pselectin Biomarker Activity (AID 2283026); settings: primary human endothelial cells (HUVEC); actives raise or lower the signal
How it was run: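 ELISA read-out of P-selectin on human umbilical vein endothelium after 24 h of dosing. Values derive from bidirectional fitting relative to DMSO. Parallel SRB protein staining flagged overt cytotoxicity.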

[5] = BSK_4H_SRB: Viability Assessment in the BioMAP Diversity Plus: 4H Assay (AID 2283027); settings: primary human endothelial cells (HUVEC);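 also: cells exposed to compound for 24 h before staining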;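 as to AC50: curves fitted both ways versus DMSO so AC50 may be loss or gain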
How it was run: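 Absorbance at 560 nm of SRB-stained total protein served as the viability read-out in confluent primary human umbilical vein endothelium 24 h after chemical treatment. Curves were fitted bidirectionally against DMSO as negative control.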

[6] = BSK_BE3C_SRB: Viability Assessment in the BioMAP Diversity Plus: BE3C Assay (AID 2283028); settings: primary human bronchial epithelial cells
How it was run: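 Cells (human bronchial epithelial, primary) are treated with chemicals, and after 24 h the parallel cultures are fixed in 10% TCA. These are then stained with 0.1% SRB and read at 560 nm. Gain or loss of signal is fitted relative to DMSO.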

[7] = read-out: Thrombomodulin, THBD (gene 7056); test: BSK_3C_Thrombomodulin: BioMAP Diversity Plus: 3C Assay for Thrombomodulin Biomarker Activity (AID 2283029); settings: primary human endothelial cells (HUVEC); actives raise or lower the signal
How it was run: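 Read-out is ELISA of thrombomodulin on human umbilical vein endothelium 24 h after chemical dosing. Gain or loss of signal is scored relative to DMSO. Overt cytotoxicity is checked in parallel cultures by sulforhodamine B staining.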

[8] = read-out: Urokinase-type plasminogen activator receptor (uPAR), PLAUR (gene 5329); test: BSK_4H_uPAR: BioMAP Diversity Plus: 4H Assay for Urokinase-type plasminogen activator receptor (uPAR) Biomarker Activity (AID 2283030); settings: primary human endothelial cells (HUVEC); actives raise or lower the signal
How it was run: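 Cell-surface uPAR ELISA signal, measured 24 h after dosing human umbilical vein endothelial cells, was analyzed with bidirectional fitting relative to DMSO. Parallel SRB staining of total protein tracked overt cytotoxicity.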

[9] = read-out: Vascular endothelial growth factor receptor 2 (Homo sapiens) (UniProt P35968); test: BSK_4H_VEGFRII: BioMAP Diversity Plus: 4H Assay for Vascular endothelial growth factor receptor 2 (VEGFR2) Biomarker Activity (AID 2283031); settings: primary human endothelial cells (HUVEC); actives raise or lower the signal;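 as to AC50: cell-surface VEGFR2 protein level quantified by ELISA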
How it was run: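 ELISA read-out of VEGFRII in primary human umbilical vein endothelium, taken 24 h after chemical treatment. Responses are expressed relative to DMSO, with bidirectional fitting.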

[10] = read-out: Human Leukocyte Antigen - DR isotype (HLADR), HLA-DRA (gene 3122); test: BSK_BE3C_HLADR: BioMAP Diversity Plus: BE3C Assay for Human Leukocyte Antigen - DR isotype (HLADR) Biomarker Activity (AID 2283032); settings: primary human bronchial epithelial cells; actives raise or lower the signal
How it was run: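 ELISA read-out of HLA-DR on human lung bronchial epithelial primary cells, measured 24 h post-dosing. Both increases and decreases were scored relative to DMSO vehicle.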

[11] = read-out: Vascular cell adhesion molecule 1 (VCAM1), VCAM1 (gene 7412); test: BSK_4H_VCAM1: BioMAP Diversity Plus: 4H Assay for Vascular cell adhesion molecule 1 (VCAM1) Biomarker Activity (AID 2283033); settings: primary human endothelial cells (HUVEC); actives raise or lower the signal;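 also: cell-surface VCAM-1 protein measured by ELISA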
How it was run: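 ELISA read-out of VCAM-1 on human umbilical vein endothelium 24 hours after chemical dosing; gain or loss of signal was fitted relative to DMSO, with sulforhodamine B staining of parallel cultures flagging overt cytotoxicity.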

[12] = read-out: Interferon-gamma inducible Protein 10 (IP10), CXCL10 (gene 3627); test: BSK_BE3C_IP10: BioMAP Diversity Plus: BE3C Assay for Interferon-gamma inducible Protein 10 (IP10) Biomarker Activity (AID 2283034); settings: primary human bronchial epithelial cells; actives raise or lower the signal
How it was run: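 Chemical is dosed onto human lung bronchial epithelial primary cells, cultures are incubated 24 h, and IP-10 is then quantified by ELISA. Gain or loss of signal is fitted in both directions relative to DMSO.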

[13] = read-out: Monokine induced gamma interferon (MIG), CXCL9 (gene 4283); test: BSK_BE3C_MIG: BioMAP Diversity Plus: BE3C Assay for Monokine induced gamma interferon (MIG) Biomarker Activity (AID 2283035); settings: primary human bronchial epithelial cells; actives raise or lower the signal;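 also: MIG protein measured by ELISA in BE3C cultures after 24 h of dosing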
How it was run: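 MIG level was determined by ELISA after 24 h chemical treatment of primary human bronchial epithelial cells. Values were fitted bidirectionally with DMSO as the negative control and activity baseline.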

[14] = read-out: Transforming growth factor beta 1 (TGFb1), TGFB1 (gene 7040); test: BSK_BE3C_TGFb1: BioMAP Diversity Plus: BE3C Assay for Transforming growth factor beta 1 (TGFb1) Biomarker Activity (AID 2283036); settings: primary human bronchial epithelial cells; actives raise or lower the signal
How it was run: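 Primary human lung bronchial epithelial cells; compound exposure 24 h; TGF-b1 by ELISA; bidirectional fit, DMSO baseline. Parallel SRB total-protein staining for cytotoxicity.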

[15] = read-out: Plasminogen activator inhibitor-1 (PAI1), SERPINE1 (gene 5054); test: BSK_BE3C_PAI1: BioMAP Diversity Plus: BE3C Assay for Plasminogen activator inhibitor-1 (PAI1) Biomarker Activity (AID 2283037); settings: primary human bronchial epithelial cells; actives raise or lower the signal
How it was run: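 Primary human lung bronchial epithelial cells; chemical dosing; 24 h; PAI-1 measured by ELISA; bidirectional fit referenced to DMSO as negative control.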

[16] = read-out: urokinase plasminogen activator (uPA), PLAU (gene 5328); test: BSK_BE3C_uPA: BioMAP Diversity Plus: BE3C Assay for urokinase plasminogen activator (uPA) Biomarker Activity (AID 2283038); settings: primary human bronchial epithelial cells; actives raise or lower the signal
How it was run: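 Bronchial epithelial cells (human, primary); chemical 24 h; uPA by ELISA; bidirectional fit vs DMSO. SRB (0.1%, after 10% TCA fixation, 560 nm) in parallel cultures for cytotoxicity.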

[17] = read-out: Urokinase-type plasminogen activator receptor (uPAR), PLAUR (gene 5329); test: BSK_BE3C_uPAR: BioMAP Diversity Plus: BE3C Assay for Urokinase-type plasminogen activator receptor (uPAR) Biomarker Activity (AID 2283039); settings: primary human bronchial epithelial cells; actives raise or lower the signal;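 also: cells exposed to compound for one day before measurement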
How it was run: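 Human bronchial epithelial primary cells; chemical exposure 24 h; uPAR by ELISA; bidirectional fit vs DMSO control.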

[18] = read-out: Interleukin-6 (IL6), IL6 (gene 3569); test: BSK_CASM3C_IL6: BioMAP Diversity Plus: CASM3C Assay for Interleukin-6 (IL6) Biomarker Activity for (AID 2283040); settings: primary human coronary artery smooth muscle cells; actives raise or lower the signal
[19] = read-out: Tissue plasminogen activator (tPA), PLAT (gene 5327); test: BSK_BE3C_tPA: BioMAP Diversity Plus: BE3C Assay for Tissue plasminogen activator (tPA) Biomarker Activity (AID 2283041); settings: primary human bronchial epithelial cells; actives raise or lower the signal
How it was run: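 Primary human lung bronchial epithelial cultures receive test chemical; after 24 h, tPA is quantified by ELISA, and gain or loss of signal is fitted bidirectionally relative to DMSO baseline.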

[20] = read-out: Interleukin-8 (IL8), CXCL8 (gene 3576); test: BSK_CASM3C_IL8: BioMAP Diversity Plus: CASM3C Assay for Interleukin-8 (IL8) Biomarker Activity (AID 2283042); settings: primary human coronary artery smooth muscle cells; actives raise or lower the signal;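 also: IL-8 protein level quantified by ELISA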

Measured: AC50

CC(C)=CCCC(C)=CC=O
inactive: all assays above

COc1ccc(/C=C/S(=O)(=O)NC(=O)c2ccc(C)cc2Cl)cc1
inactive: all assays above

COc1ccc2sc(C(=O)Nc3nnn[nH]3)c(OC(C)C)c2c1
active: [1] 12.5 µM | [2] 14.2 µM | [3] 21.9 µM | [4] 4.45 µM | [5] 20 µM | [8] 12.7 µM | [9] 17.6 µM | [10] 19.9 µM | [12] 19.9 µM | [14] 9.17 µM | [15] 12.9 µM | [16] 8.38 µM | [19] 13.9 µM | [20] 29.4 µM
inactive: [6] | [7] | [11] | [13]

O=C(NS(=O)(=O)/C=C/c1ccccc1)c1ccc(F)cc1Cl
active: [10] 6.15 µM
inactive: all other assays above

CCOC(=O)c1ccc(C2CCC(NC[C@H](O)COc3ccc(O)c(NS(C)(=O)=O)c3)CC2)cc1 (stereo partly specified)
active: [1] 25.1 µM | [3] 37.1 µM | [4] 27 µM | [5] 27.5 µM | [16] 14.9 µM
not listed: [17]
inactive: all other assays above

C1=CCCC=CCCC=CCC1
not listed: [17]
inactive: all other assays above
